# Test results from PubChem BioAssay AID2157 (National Center for Advancing Translational Sciences (NCATS), 2009).
# Records with an inconclusive call do not appear. Unmarked numbers belong to inactive results. Calls follow the shape of the dose curve; as a rule, active = well fitted inhibition curve with a large enough effect; inconclusive = small, poorly fitted or top-dose-only effect; inactive = no such curve, though single readings can be large or run the other way.
# Molecular target: Polyunsaturated fatty acid lipoxygenase ALOX15 (Homo sapiens) (UniProt P16050)
# Sequence (P16050 whole entry, looked up): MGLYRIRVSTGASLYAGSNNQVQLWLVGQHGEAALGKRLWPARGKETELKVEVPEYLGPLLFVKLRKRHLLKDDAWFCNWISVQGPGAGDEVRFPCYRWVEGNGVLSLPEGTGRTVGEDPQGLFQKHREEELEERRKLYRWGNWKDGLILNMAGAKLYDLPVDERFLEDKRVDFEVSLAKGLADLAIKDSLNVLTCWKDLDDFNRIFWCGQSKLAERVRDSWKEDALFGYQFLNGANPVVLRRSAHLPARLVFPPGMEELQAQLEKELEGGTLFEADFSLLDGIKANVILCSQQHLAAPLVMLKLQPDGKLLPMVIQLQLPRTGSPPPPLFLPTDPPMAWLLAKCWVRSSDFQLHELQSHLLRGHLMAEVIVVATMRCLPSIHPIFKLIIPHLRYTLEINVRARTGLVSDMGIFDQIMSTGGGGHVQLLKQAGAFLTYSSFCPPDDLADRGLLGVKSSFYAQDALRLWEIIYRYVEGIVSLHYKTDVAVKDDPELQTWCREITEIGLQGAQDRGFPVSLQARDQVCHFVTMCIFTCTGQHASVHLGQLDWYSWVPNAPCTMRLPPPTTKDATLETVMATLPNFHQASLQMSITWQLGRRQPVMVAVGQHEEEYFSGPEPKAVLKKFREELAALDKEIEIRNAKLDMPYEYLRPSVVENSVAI
# Experiment: Confirmation qHTS Assay for Inhibitors of 15-hLO (15-human lipoxygenase)
# Settings: purified enzyme, xylenol orange hydroperoxide absorbance; active compounds read low
# From the text: Assay Provider: Holman, T.R., University of California, Santa Cruz Screening Center PI: Austin, Christopher P. Screening Center: NIH Chemical Genomics Center Human lipoxygenase 15hLO-1 is a member of the closely related lipoxygenase family of enzymes which catalyze the site-specific oxidation of arachidonic acid to various hormone precursor molecules and as such is a candidate for drug development in a variety of disease areas, such as cancer and inflammation. Inhibition of 15hLO-1 activity was screened by utilizing arachidonic acid as a substrate. The extent of hydroperoxide product formation was measured by a secondary chromogenic reaction in which xylenol orange (XO, Sigma-Aldrich, cat. number 39,818-7) reacts with the ferric ions produced from the reaction between the hydroperoxide and ferrous ions. The Fe(III)-XO complex is characterized with red-shifted absorbance at 560 nm. A purified preparation of human 15hLO-1 was supplied by Professor Ted Holman, University of California, Santa Cruz. This assay includes some confirmation and follow-up compounds for related primary screening assay AID 887.
# Assay Protocol: Buffer: 25 mM Hepes pH 7.5, 0.01% Triton X-100. […] The absorbance at 405 and 573 nm were measured using ViewLux (Perkin-Elmer) High-throughput CCD imager and absorbance protocol settings. The 573-to-405 absorbance ratio was used to compute reaction progress.
compound,measurement,value
CCC(C)C(=O)c1c(O)c(C)c2oc3c(C)c(O)c(C(=O)C(C)CC)c(O)c3c2c1O (stereo unspecified),max response,-17.1%
